Cycloheximide cs = counter-screen for Shiga toxin inhibitors: cycloheximide protein synthesis inhibition | cell reporter, cycloheximide protein synthesis inhibition counterscreen | max response, % | actives 12% (n = 300,000); in the data active = max response mostly above about 13%, no sharp cut-off; inactive = mostly below about 14%; also: read at 38.3 µM for the half of the compounds with a filed dose; 0% is about no effect
Shiga inhibitor = Shiga toxin inhibition | Vero cells, Shiga toxin protein synthesis inhibition reporter | inhibition, % at 38.7 µM | actives 9.2% (n = 290,000) | AID 2315; in the data active = inhibition mostly above about 28%, no sharp cut-off; inactive = mostly below about 43%; also: 0% is about no effect
AmpC inh no detg = AmpC beta-lactamase inhibition without detergent | P00811 | AmpC nitrocefin hydrolysis, absorbance 480 nm, 0.0001% Triton | Potency, µM (titrated, usually from 57.1 µM), for inactives: at the highest dose activity change, negative = inhibition, most hits filed as inhibitors | actives 0.52% (n = 330,000) | AID 485341;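 also: potency is read from the fitted curve at half-maximal effect; plate controls were no compound for no effect and no enzyme for full effect; nearly all actives have a fitted effect of over 20% in size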
Target sequence (P00811 whole entry, looked up): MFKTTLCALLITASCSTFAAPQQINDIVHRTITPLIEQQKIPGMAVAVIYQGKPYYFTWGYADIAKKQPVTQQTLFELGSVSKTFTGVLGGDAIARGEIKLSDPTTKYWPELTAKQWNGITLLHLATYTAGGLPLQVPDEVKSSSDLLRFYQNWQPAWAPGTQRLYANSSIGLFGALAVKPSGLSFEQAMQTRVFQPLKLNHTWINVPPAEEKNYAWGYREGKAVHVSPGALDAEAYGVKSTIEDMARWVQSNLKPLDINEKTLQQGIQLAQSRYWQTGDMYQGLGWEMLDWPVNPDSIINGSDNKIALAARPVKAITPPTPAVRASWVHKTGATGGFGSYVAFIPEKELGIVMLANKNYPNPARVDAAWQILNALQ
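AmpC (5.3 nM in the dispensed reagent) in 20 mM phosphate pH 7.0 with 0.01% (detergent screen) or 0.0001% Triton X-100 was preincubated with compounds for 15 min at room temperature. Nitrocefin was then added from an 800 uM solution, and hydrolysis was followed at 480 nm.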
NS1 function inh = blocks influenza NS1 protein function; Potency, µM (doses to about 46.1 µM), inactives show top-dose activity, positive = more growth; actives 0.4% (n = 270,000); calls by dose curve; also: potency is read from the fitted curve at half-maximal effect; actives are rising curves; nearly all actives have a fitted effect of over 50% in size
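Read-out: OD600 growth recovery of NS1-expressing budding yeast. Cells grown overnight at 30C in -URA glucose medium, washed, resuspended and diluted 1:100 in 2% galactose assay medium, pH 6.0. Same strain lacking NS1 served as positive control.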
AmpC inh detg = blocks E. coli AmpC beta-lactamase in detergent assay | P00811 | AmpC hydrolysis of nitrocefin, absorbance 480 nm, 0.01% Triton | actives 0.041% (n = 370,000) | Potency, µM (series often up to 114 µM), without a hit: at the top dose activity change, negative = inhibition, usual class: inhibitors;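 also: potency is read from the fitted curve at half-maximal effect; 0% = no-compound wells and -100% = no-enzyme wells; nearly all actives have a fitted effect of over 25% in size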
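AmpC (5.3 nM in the dispensed reagent) in 20 mM phosphate pH 7.0 with 0.01% (detergent screen) or 0.0001% Triton X-100 was preincubated with compounds for 15 min at room temperature. Nitrocefin was then added from an 800 uM solution, and hydrolysis was followed at 480 nm.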
Numbers without * were called inactive; ? = inconclusive; . = no result shown. Many of the other results were omitted from the sample, so hits are more common in it than they were. Unless noted, calls follow the shape of the dose curve; as a rule, active = well fitted curve in the direction sought with a large enough effect; inconclusive = small, poorly fitted or top-dose-only effect, or another doubt; inactive = no such curve, though single readings can be large; an effect the other way counts as inactive or inconclusive.

SMILES | Cycloheximide cs | Shiga inhibitor | AmpC inh no detg | NS1 function inh | AmpC inh detg
O=S(=O)(Nc1ccc2c(c1)OCCO2)c1cccc2nsnc12 | 48.6* | 77.3* | -42.7% | 1.7% | ?
CN1CCc2c(sc(/N=C/c3cc(Cl)ccc3O)c2C#N)C1 | 51.7* | 101.1* | -1.3% | 5.8% | 0.9%
COc1ccc(-c2cnnc(N/N=C/c3ccc(OC)c(OC)c3)n2)cc1 | 4.2 | 0.0 | -14.4% | ? | -0.1%
Cc1ccc(SCC(=O)Nc2ccccc2C(=O)O)cc1 | 28.8* | 116.6* | -5.2% | -3.3% | -8.1%
CCC(C)NCCOCCOc1ccc(Cl)c2ccccc12 (stereo not drawn) | 4.8 | -23.9 | 97.3% | -6.2% | -2.2%
CC1=Nc2ccccc2N=C(N)C1c1ccccc1 (stereo not drawn) | 40.2* | 66.9* | -17.5% | -54.0% | 5.1%
CCN(CC)C(=O)c1csc(Nc2ccc(C)cc2)n1 | 20.0* | 48.9* | -6.2% | -148.9% | 4.9%
CCC(=O)N(Cc1ccco1)c1nc(C(=O)Nc2ccc(Cl)cc2)c(C)s1 | 33.2* | 53.6* | -37.2% | -1.8% | -12.4%
O=C(Nc1ccc2nc(-c3cccnc3)[nH]c2c1)c1ccco1 | 11.0 | 7.4 | -3.7% | -1.1% | ?
COc1ccc(-c2csc(Nc3ccc(C)cn3)n2)cc1OC | 34.0* | 75.4* | 58.1% | 12.0% | -3.7%
O=C(C1CCC1)N1CCC(O)(c2cccc(F)c2)CC1 | -5.1 | -3.2 | -16.2% | . | -8.5%
O=C(c1ccc2c(=O)n(CCc3ccccc3)c(=O)[nH]c2c1)N1CCN(c2ccc(Cl)cc2)CC1 | . | . | . | . | 14.2%
O=C(CN1C(=O)C2C3C=CC(C3)C2C1=O)Nc1ccc2c(c1)OCCO2 (stereo not drawn) | 17.4 | 60.0* | -21.0% | 6.3% | -11.7%
CSc1ncc(C(=O)Nc2c(C)cccc2C)c(-c2ccccc2)n1 | . | . | . | . | 17.2%
O=C(Nc1ccc2oc(=O)ccc2c1)c1ccc2ccccc2c1 | 11.5 | 25.3 | -25.1% | 5.9% | -0.6%
c1ccc(C[n+]2csc3ccccc32)cc1 | 14.3 | 108.8* | -22.4% | -5.2% | -17.8%
Cc1cnc(NC(=O)Cc2ccc(Br)cc2)s1 | 2.0 | 1.5 | -11.3% | -14.8% | -4.2%
Cc1ccccc1C(=O)Nc1ccccc1 | 25.6 | 61.9 | -13.9% | 4.5% | -0.1%
Fc1ccc(-c2cc3nc4c(c(N5CCOCC5)n3n2)CCCC4)cc1 | 29.4* | 94.5* | 57.0% | -67.4% | -18.1%
CN(C)CC(C)(C)CNS(=O)(=O)c1ccc(Cl)c(Cl)c1 | -0.3 | -9.2 | -18.6% | 10.0% | -3.9%
COc1ccc(-c2csc(Nc3cc(C)ccn3)n2)cc1OC | 51.1* | 63.2* | 66.8% | -27.0% | -13.1%
O=C(CSc1ccccc1)NC1CCCCCC1 | 49.3* | 117.9* | -18.8% | -1.5% | 3.9%
Cc1ccc(NC(=O)NNC(=O)c2ccccc2)cc1 | 22.1* | 43.9* | -18.0% | 1.9% | 3.3%
Cc1ccc(-c2cnc(-c3ccccc3C(=O)O)o2)cc1 | 28.9* | 61.3* | -17.1% | -25.5% | -2.3%
COc1ccc(NC(=O)CSc2c3c(nc4ccc(Cl)cc24)CCCC3)cc1Cl | . | . | . | . | 3.5%
SMILES | Cycloheximide cs | Shiga inhibitor | AmpC inh no detg | NS1 function inh | AmpC inh detg
COc1cccc2sc3cc(C#Cc4ccccn4)ccc3c(=O)c12 | . | . | 56.4% | . | .
S=C(NCCc1ccccc1)Nc1ccccn1 | 39.2* | 91.6* | -44.7% | -1.6% | 0.4%
COc1ccc(-c2ccc(=O)n(Cc3cccc(Cl)c3)n2)cc1 | 9.0 | -8.2 | 58.5% | 3.6% | -6.6%
Cc1occc1-c1nnc(SCC(=O)N(C)CCC#N)n1N | -1.7 | -8.8 | -9.5% | 12.4% | 1.7%
Cc1ccc(CSCC(=O)Nc2ccccc2C(=O)O)cc1 | 35.6* | 47.1* | -55.1% | 16.2% | -12.4%
COC(=O)C1=NN(C(=O)c2cccc(Br)c2)C(O)(c2ccc(Cl)cc2)C1 (stereo not drawn) | -1.0 | -9.0 | -46.0% | 2.5% | -2.8%
CC(=O)c1c(C)[nH]c(C(=O)Nc2cccc(S(=O)(=O)N(C)C)c2)c1C | 30.9* | 49.6 | -34.8% | . | 6.9%
Cc1ccc2oc(-c3cccc(NC(=O)Cc4ccc(Cl)cc4)c3)nc2c1 | . | . | . | . | 10.6%
Cc1ccc(NC(=O)C(=O)c2ccc(C)cc2)cc1 | 56.7* | 66.6 | -33.4% | -2.9% | -13.3%
Cc1ccc2nc(SCC(=O)Nc3cc(C)on3)[nH]c2c1 | 12.0 | -7.0 | -25.3% | -2.7% | -3.0%
COc1cccc(NC(=O)C(=O)NCCCn2ccnc2)c1 | 33.6* | 56.7 | -5.2% | 3.0% | -4.1%
NC(=O)c1ccc(-c2ccc(Br)cc2)o1 | 12.7 | 56.3* | -15.1% | -64.3% | ?
C/C(=N\Nc1ccc(C(F)(F)F)cn1)c1ccc(S(=O)(=O)NCc2ccco2)cc1 | 71.9* | 120.7* | -23.4% | ? | -7.2%
O=[N+]([O-])c1cc(Cl)ccc1-c1nc(-c2ccccc2)no1 | 58.5* | 61.8* | -29.3% | 12.5% | -14.7%
CN(Cc1cnn(C)c1)Cc1nc(COc2ccccc2)no1 | 14.4* | 33.1 | 7.8% | 5.2% | -2.7%
CS(=O)(=O)NC(=O)CCC/C=C\C[C@H]1C(=O)C[C@@H](O)[C@@H]1/C=C/[C@@H](O)COc1ccccc1 | -6.5 | -13.3 | . | . | .
O=C(NCc1ccccc1)c1ncn[nH]1 | -1.2 | -2.8 | -10.7% | 1.8% | -5.3%
CCOc1ccc2nc(COC(=O)c3cccs3)c(C(=O)c3ccccc3)[n+]([O-])c2c1 | -0.8 | 22.4 | -15.3% | -0.1% | -5.6%
O=C(Oc1cccc(/C=N/Nc2nc(Nc3ccccc3)nc(N3CCOCC3)n2)c1)c1ccco1 | 13.3* | 22.5* | ? | ? | -0.8%
Cc1cc(C)n(C(C)CC(=O)Nc2ccc3c(c2)OCO3)n1 (stereo not drawn) | 23.6* | 9.7 | -6.7% | 1.2% | 2.1%
CC#CC(=O)Nc1cc2c(Nc3ccc(F)c(Cl)c3)ncnc2cn1 | -2.9 | -9.5 | . | . | .
CN(C)CCCN(C(=O)CCS(=O)(=O)c1ccccc1)c1nc2cc3c(cc2s1)OCO3 | 9.9* | 17.1 | 55.8% | -3.5% | -4.2%
Cn1c(Nc2ccc(F)cc2)nc2ccccc21 | 9.5 | 17.8 | -49.6% | 0.9% | 3.5%
C=CCn1c(C)cc(-c2csc(NC)n2)c1C | 0.8 | -3.7 | 41.1% | . | -11.6%
COc1ccc2oc(=O)c(C(=O)NCc3ccc(F)cc3)cc2c1 | 1.1 | -6.0 | -4.4% | -10.0% | 2.3%
SMILES | Cycloheximide cs | Shiga inhibitor | AmpC inh no detg | NS1 function inh | AmpC inh detg
Cc1cc(C)cc(NC(=O)CSc2nccn2Cc2ccco2)c1 | 21.9* | 45.1 | 21.6% | -8.1% | 3.1%
CCOC(=O)C1=C(C)N=c2s/c(=C\c3ccc(O)c([N+](=O)[O-])c3)c(=O)n2C1c1ccccc1OC (stereo not drawn) | 1.7 | -2.8 | -30.4% | 29.2% | -12.6%
CCOc1ccc(NC(=O)Cn2cc(C(=O)c3ccc(CC)cc3)c(=O)c3cc(C)ccc32)cc1 | . | . | . | . | 9.3%
O=C(Nc1nccs1)c1ccc2nccnc2c1 | 23.5* | 44.7* | -15.7% | -125.2% | -10.7%
CC(CC(=O)Nc1ccc2c(c1)OCO2)c1ccccc1 (stereo not drawn) | 15.0* | 57.1 | -24.6% | -19.0% | -14.2%
Cc1ccc(S(=O)(=O)NCC2CCC(C(=O)NCCc3ccc(Cl)cc3)CC2)cc1 (stereo not drawn) | . | . | . | . | -1.4%
Cc1c([N+](=O)[O-])c(C(=O)Nc2ccc3c(c2)OCCO3)nn1C | 51.6* | 85.0* | -34.5% | 4.1% | -6.9%

Screening data (PubChem BioAssay)
